Measured values from PubChem BioAssay (NCATS).
Where “and” joins values, the source holds several entries; their conditions need not be identical. Equal values may be shown once. Inconclusive results are not listed. Where a call stands in place of a potency, no number is given. Calls of active or inactive are those of the source. Unless noted, calls come from the whole dose curve; as a rule, active = well fitted curve in the direction sought with a large enough effect; inconclusive = small, poorly fitted or top-dose-only effect, or another doubt; inactive = no such curve, though single readings can be large; an effect the other way counts as inactive or inconclusive.

Tests used:
[1] = Cell Viability - BJ (AID 421; calls by dose curve;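 note: potency is the fitted concentration of half-maximal effect; cells exposed to compound for 40 hours at 37 °C before readout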); conditions: BJ fibroblast viability, qHTS
Outline: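 Cytotoxicity as drop in intracellular ATP (CellTiter-Glo, 20 min RT) after 40 hr compound exposure of BJ fibroblasts at 37 °C. Titrations scaled between DMSO and 100 uM tamoxifen, Hill-fitted for AC50.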

[2] = Cell Viability - HepG2 (AID 433; calls by dose curve;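 note: potency is the fitted concentration of half-maximal effect; potency for ATP loss meaning cytotoxicity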); conditions: qHTS
Outline: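 HepG2 cells, 1500 per well, treated 40 hr at 37 °C in complete medium; viability from intracellular ATP by CellTiter-Glo luminescence. Normalized to DMSO and 100 uM tamoxifen; AC50 from Hill fit of qHTS concentration-response.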

[3] = Cell Viability - MRC5 (AID 434; calls by dose curve;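 note: potency is the fitted concentration of half-maximal effect; potency reflects cytotoxicity seen as loss of intracellular ATP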); conditions: MRC5 lung fibroblast viability, qHTS
Outline: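 qHTS cytotoxicity in human lung fibroblast MRC5 cells; 40 hr treatment, 37 °C; cellular ATP by luciferase luminescence; DMSO = 0%, 100 uM tamoxifen = 100% inhibition; Hill-fit AC50.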

[4] = target: Mitogen-activated protein kinase 10 (Mus musculus) (UniProt Q61831); assay: JNK3 AlphaScreen Assay (AID 530; active = well fitted curve in either direction with a large enough effect, not every such curve was filed as active;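 note: kinase came from lysate of stimulated human HepG2 cells; signal reports phosphorylation of biotinylated GST-cJun 1-79 at Ser73 with 10 µM ATP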); conditions: JNK3 lysate, c-Jun phosphorylation; series mostly up to 57.1 µM
Outline: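 Room-temperature AlphaScreen kinase assay; pre-activated HepG2 lysate as JNK3 source, biotin-GST-cJun(1-79) substrate, 10 uM ATP, compound 15 min preincubation.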

[5] = Cell Viability - Renal Proximal Tubule (AID 545); conditions: renal proximal tubule cells viability; at 91.7 µM (top of the series), primary cells of rat origin unless noted; note: nearly all actives have a fitted effect of over 40% in size
Outline: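 Rat renal proximal tubule primary cells, 1000/well, exposed to compounds for 40 hr at 37 °C in complete medium; cellular ATP read by CellTiter-Glo luminescence. AC50 from concentration-response fitted with standard Hill equation.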

[6] = Cell Viability - Mesenchymal (AID 546); conditions: mesenchymal cells viability, qHTS; series mostly up to 91.7 µM;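 note: cells exposed to compound for 40 hours before reading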
Outline: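 AC50 values reflect the drop in intracellular ATP in a human kidney mesenchymal line derived from normal glomeruli. Treatment lasts 40 hr at 37 °C in complete medium, and the signal comes from CellTiter-Glo luminescence.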

[7] = Cellular Toxicity (caspase-3) Jurkat (AID 655); conditions: Jurkat caspase-3 activation, luminescence, DMSO = 0%, tamoxifen = 100%; at 92.2 µM (top of the series);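 note: cells exposed to compound for 16 h at 37 °C before reading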
Outline: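 Jurkat cells (5000/well) in complete medium exposed 16 h at 37 C; caspase-3/7 activity read by Caspase-Glo luminescence after 20 min at room temperature. Normalized to DMSO and 100 uM tamoxifen; AC50 from Hill fits.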

[8] = Cellular Toxicity (caspase-3) HUV-EC-C (AID 656); conditions: HUV-EC-C cells, caspase-3 activation (apoptosis), vehicle = 0, 100 µM tamoxifen = 100%; series mostly up to 92.2 µM
Outline: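 HUV-EC-C cells (1000/well) in complete medium, compound-treated 16 h at 37 °C; caspase-3/7 activity read by Caspase-Glo 3/7 luminescence. Normalized to DMSO (basal) and 100 uM tamoxifen (100%); AC50 from Hill-equation concentration-response fits.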

[9] = Cellular Toxicity (caspase-3) SHSY5Y (AID 657); conditions: SH-SY5Y caspase-3 activation, DMSO zero, 10 µM staurosporine = 100%; series mostly up to 91.7 µM
Outline: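 SH-SY5Y human neuroblastoma cells, 1500/well, exposed to compound for 16 hours at 37 °C in complete medium. Caspase-3/7 activity read by Caspase-Glo luminescence after 1 hr at room temperature, normalized to DMSO and 10 uM staurosporine; AC50 from Hill fit.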

[10] = Cellular Toxicity (caspase-3) BJ (AID 658); conditions: BJ fibroblasts, luminescence, normalized: DMSO 0%, staurosporine 100%; series mostly up to 91.7 µM
Outline: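 Readout: Caspase-Glo 3/7 luminescence increase in BJ cells after 16 hr treatment at 37 °C. Staurosporine and tamoxifen served as positive controls; AC50 values came from Hill modelling of data normalized to DMSO and 10 uM staurosporine.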

[11] = Cellular Toxicity (caspase-3) MRC-5 (AID 659); conditions: MRC-5 cells, luminescence, normalized: DMSO 0%, 10 µM staurosporine 100%; series mostly up to 91.7 µM
Outline: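 Concentration-dependent caspase 3/7 activation is measured in human normal lung fibroblasts (MRC-5) following 16-hour treatment. AC50 values come from standard Hill-equation modeling of luminescence normalized to DMSO and 10 uM staurosporine.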

[12] = Cellular Toxicity (caspase-3) Mesangial (AID 660); conditions: mesangial cells, normalized: DMSO 0%, 100 µM tamoxifen 100%; series mostly up to 91.7 µM;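 note: cells exposed to compound for 16 h before the caspase read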
Outline: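 Human renal glomerular mesangial cells (1000/well) were treated with compounds for 16 h at 37 °C in complete medium, then caspase 3/7 activity was read by Caspase-Glo luminescence. Data were normalized to DMSO and 100 uM tamoxifen; AC50 from Hill fits.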

[13] = Cellular Toxicity (caspase-3) SK-N-SH (AID 661); conditions: SK-N-SH caspase-3 activation, qHTS, DMSO as zero, staurosporine as full; series mostly up to 91.7 µM
Outline: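 SK-N-SH human neuroblastoma cells (1500/well) were treated with compounds for 16 hr at 37 °C in complete medium; caspase 3/7 activity was read by Caspase-Glo luminescence. AC50 came from Hill fits of data normalized to DMSO and 10 uM staurosporine.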

[14] = Cellular Toxicity (caspase-3) H-4-II-E (AID 663); conditions: H-4-II-E rat hepatoma, scaled: DMSO 0%, 100 µM tamoxifen 100%; series mostly up to 92.2 µM;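 note: cells exposed to compound for 16 hr before readout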
Outline: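 Apoptosis induction is scored as increased luminescence from caspase 3/7 substrate cleavage in rat hepatoma H-4-II-E cells exposed to compound for 16 hr. Activity is scaled between DMSO and 100 uM tamoxifen.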

[15] = Cellular Toxicity (caspase-3) Renal Proximal Tubule (AID 667); conditions: renal proximal tubule cells; at 91.7 µM (top of the series), primary cells freshly taken from rat, solvent-only wells 0%, staurosporine 100% unless noted;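 note: cells exposed to compound for 16 hours at 37 °C before detection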
Outline: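 Freshly isolated primary rat kidney proximal tubule cells, 1000/well, treated 16 hr at 37 °C, then Caspase-Glo 3/7 luminescence after 1 hr. Normalized to DMSO and 10 uM staurosporine; AC50 from Hill fit.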

[16] = qHTS Assay for Identification of Small Molecule Inducers of Hypoxia Response (AID 2120; active = well fitted curve in the direction sought with a large enough effect in the signal ratio, with a control signal flat, not every such curve was filed as active; the % refers to the signal ratio); conditions: hypoxia response reporter cells, beta-lactamase ratio readout; series mostly up to 104 µM
Outline: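 HRE-beta-lactamase reporter in CellSensor HRE-bla ME-180 cells, 2500 cells/well in Opti-MEM with 0.5% dialyzed FBS; compounds tested as titration series, 17 h at 37 degrees C. CCF4 substrate 2.5 h at room temperature; AC50 from 460/530 nm ratio.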

[17] = qHTS assay for small molecule agonists of retinoid X receptor alpha signaling (AID 588544); conditions: HEK293T RXRa-UAS-bla, beta-lactamase reporter, 18 h; 530 nm emission
[18] = qHTS assay for small molecule agonists of the antioxidant response element (ARE) signaling pathway measured by Nrf2-dependant transcriptional activity - cell viability counter screen (AID 720653; active = well fitted curve in the direction sought with a large enough effect in the repeat runs; an effect the other way counts as inactive or inconclusive); conditions: ARE-bla HepG2 viability, CellTiter-Glo ATP luminescence, 16 h; stronger effect = lower value
Outline: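 Cytotoxicity counter screen: intracellular ATP quantified by CellTiter-Glo luminescence in the same ARE-bla HepG2 plates, after 16 h compound exposure and a 2 h beta-lactamase substrate step.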

[19] = qHTS assay for cell viability of HEK293 cells (AID 743288); conditions: ATP luminescence (CellTiter-Glo), 18 h; max response: stronger effect = lower value; note: nearly all actives have a fitted effect of over 50% in size
Outline: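 Parental HEK293 cells, 2,000 per well, preincubated at least 5 h at 37 C, then exposed to compounds in DMSO for 18 h at 37 C. Viability by CellTiter-Glo ATP luminescence after 30 min at room temperature.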

[20] = qHTS assay for cell viability of the p53RE-bla HCT-116 cell line (AID 743292); conditions: p53RE-bla HCT-116 viability, ATP luminescence, 16 h; series mostly up to 95 µM; note: nearly all actives have a fitted effect of over 55% in size
Outline: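 ATP-based luminescent viability (CellTiter-Glo, 30 min RT) after 16 h compound treatment at 37 C of p53RE-bla HCT-116 cells, seeded at 4,000 cells/well and rested 5 h before dosing.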

Row | SMILES | Potency [1] | Potency [2] | Potency [3] | outcome [4] | activity change, negative = cytotoxicity [5] | outcome [6] | caspase-3 activation [7] | outcome [8] | outcome [9] | outcome [10] | outcome [11] | outcome [12] | outcome [13] | outcome [14] | caspase-3 activation [15] | outcome [16] | max response [17] | max response [18] | max response [19] | Potency [20]
1 | S=C=Nc1cccc2ccccc12 | > 92 µM (inactive) | > 92 µM (inactive) | > 92 µM (inactive) | inactive | 4.87% (inactive) | inactive | 1.77% (inactive) | inactive | inactive | inactive | inactive | inactive | inactive | inactive | -4.28% (inactive) | inactive | 6.51% | -2.47% (inactive) | 0.149% (inactive) | inactive
2 | N#CCCCl | > 92 µM (inactive) | > 92 µM (inactive) | > 92 µM (inactive) | inactive | 1.51% (inactive) and -5.91% (inactive) | inactive | -0.233% (inactive) and -1.87% (inactive) | inactive | inactive | inactive | inactive | inactive | inactive | inactive | -13% (inactive) and 8.86% (inactive) | inactive | 5.05% and -2.32% | 4.67% (inactive) and 7.37% (inactive) | -10.6% (inactive) and 0.832% (inactive) | inactive
3 | Clc1nc(Cl)nc(Cl)n1 | > 92 µM (inactive) | > 92 µM (inactive) | > 92 µM (inactive) | inactive | -4.88% (inactive) | inactive | 0.301% (inactive) | inactive | inactive | inactive | inactive | inactive | inactive | inactive | 1.34% (inactive) | inactive | 5.45% and -4.64% | -4.92% (inactive) and -7.17% (inactive) | -10.6% (inactive) and 4.47% (inactive) | inactive
4 | CCN(CC)C(=O)N[C@@H]1C[C@H]2c3cccc4[nH]cc(c34)C[C@@H]2N(C)C1 |  |  |  | inactive |  |  |  |  |  |  |  |  |  |  |  |  |  |  |  | 
5 | COC(=O)NC(=S)Nc1ccccc1NC(=S)NC(=O)OC | > 92 µM (inactive) | > 92 µM (inactive) | > 92 µM (inactive) | inactive | -14.2% (inactive) | inactive | 2.97% (inactive) | inactive | inactive | inactive | inactive | inactive | inactive | inactive | -3.02% (inactive) | inactive | 18.1% and -8.17% | -1.18% (inactive) and 2.94% (inactive) | 1.27% (inactive) and -9.9% (inactive) | inactive
6 | CN1CC[C@]2(C)c3cc(O)ccc3N(C)[C@@H]12 |  |  |  | inactive |  |  |  |  |  |  |  |  |  |  |  |  |  |  |  | 
7 | CCCCCCCC(=O)Cl | > 92 µM (inactive) | > 92 µM (inactive) | > 92 µM (inactive) | inactive | -1.44% (inactive) | inactive | -0.927% (inactive) | inactive | inactive | inactive | inactive | inactive | inactive | inactive | 8.29% (inactive) | inactive | 12.8% | 7.34% (inactive) | -11% (inactive) | inactive
8 | CCCSC(=O)Cl | > 92 µM (inactive) | > 92 µM (inactive) | > 92 µM (inactive) | inactive | -6.97% (inactive) | inactive | 0.745% (inactive) | inactive | inactive | inactive | inactive | inactive | inactive | inactive | 5.81% (inactive) | inactive | -2.47% | -4.21% (inactive) | -1.07% (inactive) | inactive
9 | CC(C)Nc1nc(Cl)nc(NC(C)C)n1 |  |  |  |  |  |  |  |  |  |  |  |  |  |  |  |  | 7.09% | -2.76% (inactive) | -5.95% (inactive) | inactive
10 | CC(C)(C)OOC(C)(C)C | > 92 µM (inactive) | > 92 µM (inactive) | > 92 µM (inactive) | inactive | -8.32% (inactive) | inactive | 0.243% (inactive) | inactive | inactive | inactive | inactive | inactive | inactive | inactive | 11.1% (inactive) | inactive | -0.936% | -1.66% (inactive) | 1.9% (inactive) | inactive
